Results as given in ChEMBL document CHEMBL3988442, “University of Dundee, Small-Polar-MMV Screening Library” (2021).
The whole screen tested about 38,000 compounds, of which about 1,200 (3.2%) showed an effect of 50% or more. The median lay at about -58%. The full list was thinned out, with strong results kept by preference.

These compounds were tested on Plasmodium falciparum (assay: Calibr Malaria Delayed Death Assay SOP). Conditions: concentration 4.99e-06 (unit not given; other assays of the set use mol/L).
Assay type: functional, organism-based
Set-up: scale not given: in the data most compounds retested in dose-response had high values

| Compound | Percent Effect [%] |
| --- | --- |
| CCc1nc(CN2CCCN(C(=O)CCCOC)CC2)cs1 | -51.29 |
| Cl.Cl.OC(CN1CCN(Cc2ccc(F)c(F)c2)CC1)C1CC1 (configuration not stated) | -18 |
| O=C(COc1coc(CN2CCCCC2)cc1=O)Nc1ccccc1Cl | -97.93 |
| OCCN1CCN(CC(O)c2cc(Cl)ccc2Cl)CC1 (configuration not stated) | -5.982 |
| CCN1CCCC(C)(C(=O)NCc2nccn2Cc2ccccc2)C1 (configuration not stated) | 29.31 |
| O=C(C(CNCc1ccccc1O)c1ccccc1)N1CCOCC1 (configuration not stated) | 14.02 |
| COCC1c2c(cnn2C)CCN1C(=O)c1cscn1.O=C(O)C(F)(F)F (configuration not stated) | -119.3 |
| COc1cccc(CNCc2ccc(F)c(Cl)c2)c1O | 79.38 |
| Clc1ccc(C2(CNC3=NCCN3)CCCC2)cc1.I | 83.48 |
| COCCN(C)C[C@@H]1CN(C(=O)c2ccc(SC)cc2)C[C@@H]1CO | -5.304 |
| Cc1ccc(CN(c2cc(C)nc3nc(C(F)(F)F)nn23)C2CC2)cc1 | 93.63 |
| Clc1ccc2c(c1)C=C(CNC1CCc3ncnn3C1)CO2 (configuration not stated) | -63.09 |
| CC1c2ncc(Cn3cccn3)n2CCN1Cc1ccccn1.O=C(O)C(F)(F)F.O=C(O)C(F)(F)F (configuration not stated) | -97.72 |
| CC(C)CN1C(=O)C2(CCN(Cc3ccsc3)C2)c2ccccc21.O=C(O)C(F)(F)F (configuration not stated) | -33.32 |
| CCN1C(=O)CCCC12CCCN(C(=O)c1ccncc1F)C2.O=C(O)C(F)(F)F (configuration not stated) | -52.32 |
| N#Cc1ccc(CN2CCNC(=O)C2c2cccs2)cc1 (configuration not stated) | -98.76 |
| c1ccc2c(c1)nnn2CCCNC1CCOC2(CCOCC2)C1 (configuration not stated) | -5.834 |
| CN(C)CCN1CCN(Cc2nccs2)Cc2cccnc21.O=C(O)C(F)(F)F.O=C(O)C(F)(F)F.O=C(O)C(F)(F)F | 5.575 |
| Cc1cc(CNc2cncc(C(=O)N(C)C)n2)c2[nH]c(C)c(C)c2c1 | -64.7 |
| Nc1nnc(SCc2cc(=O)n3c4c(sc3n2)CCCC4)s1 | -2.534 |
| CCC(=O)N1CC[C@H]2[C@H](C[C@@H](CN3CCCC3)N2c2nccs2)C1.O=C(O)C(F)(F)F.O=C(O)C(F)(F)F | -82.37 |

| Compound | Percent Effect [%] |
| --- | --- |
| CCN(CC)C(CNS(=O)(=O)c1ccc(C(=O)NC)cc1)c1ccco1 (configuration not stated) | -34.47 |
| Cc1cccc(CN2CC3(CCN(C(=O)C4CC4)CC3)OCC2=O)n1 | -86.74 |
| Cc1[nH]c(=O)[nH]c(=O)c1CN1CCCC(CCc2ccccc2)C1 (configuration not stated) | -20.63 |
| CC(Cn1cccn1)NCc1nc(-c2cccs2)no1 (configuration not stated) | -237.8 |
| Cc1cc(C)n(C2CN(CC(O)c3cc(F)ccc3F)C2)n1 (configuration not stated) | 84.13 |
| CCCc1cnc(C)nc1N1CCC(Cc2ccc(CO)cc2)C1 (configuration not stated) | -3.438 |
| CC(O)CN1CCC(CNCc2ccc(S(C)(=O)=O)cc2)CC1 (configuration not stated) | -36.2 |
| CCn1cncc1C1CC(=O)Nc2c1c(C)nn2-c1ccc(C)cc1 (configuration not stated) | -199.9 |
| CCC(CC)CN1CCC2(CCCN(c3ncccn3)C2)C1 (configuration not stated) | 60.59 |
| CC(C)c1cc(C(=O)NC2CCN(CC(N)=O)CC2)nn1C(C)(C)C | -153 |
| NCC1Cc2cccc(-c3ccc(O)c(F)c3)c2O1 (configuration not stated) | 82.73 |
| CO[C@H]1CC[C@H]2[C@H]1OCCN2Cc1ccc(F)cc1.O=C(O)C(F)(F)F | -88.16 |
| CCc1n[nH]c(C2CN(C(=O)c3ccc(NC4CC4)nc3)CCO2)n1 (configuration not stated) | -51.88 |
| CC(Nc1ncnc2c1CCNC2)c1ccc2c(c1)CCCC2 (configuration not stated) | 70.15 |
| CCC(=O)N1CCc2onc(CNS(C)(=O)=O)c2C1 | -110.9 |
| Cc1ncc(CNC(=O)N(CCCO)C2CCc3ccccc32)s1 (configuration not stated) | -63.88 |
| CN1CCN(Cc2ccccc2CNC(=O)c2cc(Cl)ccc2F)CC1 | 65.2 |
| Cc1nc(C2CCCN(C(=O)c3cc(-c4ccccc4)[nH]n3)C2)no1 (configuration not stated) | -103.7 |
| Cc1nc(NCCC23CCCN2CCC3)cc(C2CCCNC2)n1 (configuration not stated) | -30.47 |
| O=C(CCS(=O)(=O)c1ccccc1)NCCCn1cccn1 | -18.78 |
| COCCN1CC[C@@H](O)[C@@H]1Cc1ccccc1.O=C(O)C(F)(F)F | -35.17 |

| Compound | Percent Effect [%] |
| --- | --- |
| CC(C)Nc1ncnc2c1CCNCC2 | -47.68 |
| CC(C)(C)OC(=O)N1CCN(c2nnc(Br)s2)CC1 | -125.7 |
| Cc1cc(S(=O)(=O)NCC2CNCCOC2)c(C)cc1Cl (configuration not stated) | 75.13 |
| Cc1noc(C)c1CN1CCCCC1CCc1ccc(O)cc1 (configuration not stated) | 50.08 |
| c1ccc(CN2CCC(NCCSc3cnn[nH]3)CC2)cc1 | -21.85 |
| CC(C)NC(=O)CNC(C)c1c(F)cccc1Cl (configuration not stated) | -63.71 |
| COc1ccc(-c2ccc(C(=O)N3CCC[C@@H]3CO)o2)cc1 | -98.07 |
| Cc1cc(F)ccc1S(=O)(=O)NCC(O)c1cccn1C (configuration not stated) | -27.19 |
| CCC(CNC1CCN(C(C)=O)CC1)Oc1cccc(C)c1 (configuration not stated) | 51.47 |
| C1CCC(c2nc3c(c(N4CC(N5CCOCC5)C4)n2)CCNCC3)C1 | -121.5 |
| O=C(CNc1cc(-n2cnnn2)ccc1F)NCc1ccccc1 | -22.04 |
| CCS(=O)(=O)c1ccccc1C(=O)N1CCCC(n2cccn2)C1 (configuration not stated) | -21.75 |
| CN1CCC(CNC(=O)c2cccc(CN3CCCCCC3)c2)C1 (configuration not stated) | -131.1 |
| O=C1CC2(CCN(CCCF)CC2)CN1Cc1cc(F)cc(F)c1 | 33.68 |
| CCOC[C@@]12CCC[C@@H]1CN(C(=O)c1ccc(OC)cc1)C2 | -67.65 |
| Cc1nc(Oc2ccccc2F)sc1C(=O)O | -115.2 |
| COCCCNC(=O)Cn1c(-c2cccc(Cl)c2)nc(C)cc1=O | -51.33 |
| CC(C)S(=O)(=O)CCN1CCN(C(C#N)c2ccccc2)CC1 (configuration not stated) | -69.53 |
| COc1ncc(-c2cc(NC3CCCC3)nc3[nH]ccc23)c(OC)n1 | 74.29 |
| Cc1ccc(CS(=O)(=O)NCc2ccco2)cc1 | -37.35 |
